Records with an inconclusive call do not appear. Activity calls are given as the source filed them. Unless noted, the call rests on the fitted dose curve; in most records, active means well fitted curve in the direction sought with a large enough effect in the repeat runs; inconclusive means weak or mixed curves; inactive means no such curve, though single readings can be large; an effect the other way counts as inactive or inconclusive.
Experiments:
[1] = biological target: Luciferin 4-monooxygenase (Photinus pyralis) (UniProt P08659); experiment: qHTS assay to identify small molecule inhibitors of firefly luciferase (AID 1224835); further: nearly all actives have a fitted effect of over 25% in size; further: potency means the concentration at half of the fitted maximal effect
Outline: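 Biochemical qHTS: compounds run as interplate titrations against purified firefly enzyme, with D-luciferin and ATP each at its KM concentration. Light output recorded by CCD imaging.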

[2] = qHTS assay to identify small molecule agonists of the constitutive androstane receptor (CAR) signaling pathway - cell viability counter screen (AID 1224836); further: nearly all actives have a fitted effect of over 45% in size
Outline: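 Double-stable HepG2 hepatoma cells (hCAR plus CYP2B6-2.2kb) are treated for 23 h at 37 C with test compounds in 15-point concentration series. PK11195 at 0.75 uM final is co-added. Cell viability is quantified by CellTiter-Fluor.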

[3] = qHTS assay to identify small molecule antagonists of the constitutive androstane receptor (CAR) signaling pathway - cell viability counter screen (AID 1224837); further: nearly all actives have a fitted effect of over 45% in size
Outline: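 Cytotoxicity counter-screen: CellTiter-Fluor fluorescence after 23 h compound exposure (15-point qHTS) in double-stable HepG2-CYP2B6-hCAR cells, with 50 nM CITCO added.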

[4] = biological target: Nuclear receptor subfamily 1 group I member 3 (Homo sapiens) (UniProt Q14994); experiment: qHTS assay to identify small molecule antagonists of the constitutive androstane receptor (CAR) signaling pathway (AID 1224838);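 further: HepG2 cells stably expressing hCAR with CYP2B6 luciferase reporter stimulated by CITCO; nearly all actives have a fitted effect of over 40% in size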
Outline: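 Antagonism measured as luciferase signal (ONE-Glo, 30 min, room temperature) in CAR-stimulated cells: HepG2-CYP2B6-hCAR double-stable line exposed 24 hr at 37 C to compound in a 15-point series plus 50 nM CITCO.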

[5] = biological target: Nuclear receptor subfamily 1 group I member 3 (Homo sapiens) (UniProt Q14994); experiment: qHTS assay to identify small molecule agonists of the constitutive androstane receptor (CAR) signaling pathway (AID 1224839);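 further: HepG2 cells stably carrying human CAR and a CYP2B6 luciferase reporter; nearly all actives have a fitted effect of over 15% in size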
Outline: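 Readout: firefly luciferase luminescence via ONE-Glo. System: HepG2 double-stable for hCAR and CYP2B6-2.2kb. Conditions: 15-point compound titration, PK11195 at 0.75 uM final, 24 h incubation.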

[6] = qHTS assay to identify small molecule antagonists of the estrogen related receptor signaling pathway with the pleiotropic PPARgamma coactivator (PGC) from Tox21 10K library - cell viability counter screen (AID 1224840; active means well fitted cell-killing curve with a large enough effect in the repeat runs, not every such curve was filed as active; further: nearly all actives have a fitted effect of over 40% in size)
Outline: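 Counter-screen for cytotoxicity: after 17.5 h compound exposure at 37 C, CellTiter-Fluor reagent added to PGC/ERR cells for 30 min and fluorescence read. Cells were seeded at 2,000 per well 6 h before dosing.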

[7] = qHTS assay to identify small molecule agonists of the estrogen related receptor signaling pathway with the pleiotropic PPARgamma coactivator (PGC) from Tox21 10K library (AID 1224842); further: nearly all actives have a fitted effect of over 15% in size
Outline: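 PGC/ERR reporter cell line, 2,000 cells per well, incubated 6 h at 37 C before 23 nL compound in DMSO was added. After 18 h at 37 C, One-Glo luminescence read following 30 min at room temperature.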

[8] = biological target: Thyrotropin receptor (Homo sapiens) (UniProt P16473); experiment: qHTS assay to identify small molecule agonists of the thyroid stimulating hormone receptor (TSHR) signaling pathway (AID 1224843; calls by dose curve; further: nearly all actives have a fitted effect of over 45% in size)
Outline: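 Agonist-mode screen: TSHR HEK293 cells received test chemicals for half an hour at room temperature, then HTRF cAMP detection reagents for one hour prior to fluorescence measurement. Each chemical ran as a 15-concentration series, triplicated.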

[9] = qHTS assay to identify small molecule agonists of the hypoxia (HIF-1) signaling pathway - cell viability counter screen (AID 1224844; calls by dose curve; further: nearly all actives have a fitted effect of over 50% in size; further: potency means the concentration at half of the fitted maximal effect)
Outline: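 Cytotoxicity measured by CellTiter-Glo ATP luminescence in the wells also read for beta-lactamase signal. Cells were HRE-bla ME-180 (2,000/well, 0.5% dialyzed FBS), exposed to compounds for 17 h at 37C.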

[10] = qHTS assay to identify small molecule agonists of H2AX - cell viability counter screen (AID 1224847; calls by dose curve; further: top concentration of the series differs between compounds; nearly all actives have a fitted effect of over 30% in size)
Outline: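 For this counter screen, overnight-attached CHO-K1 cells received test compounds (15 concentrations, 0.76% DMSO final); 3 hr later at 37C, CellTiter-Glo reagent was added and luminescence recorded after 30 min at room temperature.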

[11] = qHTS assay to identify small molecule antagonists of the estrogen related receptor (ERR) signaling pathway from Tox21 library (AID 1224848); further: nearly all actives have a fitted effect of over 50% in size; further: potency means the concentration at half of the fitted maximal effect
Outline: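 Quantitative high-throughput format: ERR reporter cells (2,000/well) pre-incubated 6 h, treated 18 h at 37 C with compounds in DMSO alongside positive and negative controls, then read by ONE-Glo luminescence.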

[12] = qHTS assay to identify small molecule agonists of the estrogen related receptor (ERR) signaling pathway from Tox21 library (AID 1224849; calls by dose curve; further: nearly all actives have a fitted effect of over 15% in size); details: ERR reporter cell line, ONE-Glo luciferase, 18 h; at 92.4 µM (top of the series) unless noted
Outline: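 Luminescent agonist read-out (One-Glo, 30-minute room-temperature incubation) following 18-hour compound treatment at 37 C of the ERR cell line, which had been plated 6 hours before dosing.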

[13] = qHTS RealTime-Glo MT Cell Viability Assay in HepG2 cells - 24 hour (AID 1224867); further: nearly all actives have a fitted effect of over 50% in size
Outline: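 HepG2 cells were seeded at 600 cells/well together with NanoLuc luciferase and a cell-permeant prosubstrate, preincubated 5 h at 37 C/5% CO2, then pin-dosed with compounds in DMSO. Nonlytic luminescence from viable cells was read at each time point.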

[14] = qHTS RealTime-Glo MT Cell Viability Assay in HEK293 cells - 32 hour (AID 1224868); further: top concentration of the series differs between compounds; nearly all actives have a fitted effect of over 50% in size
Outline: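 HEK293 cells were seeded at 600 cells/well together with NanoLuc luciferase and cell-permeant prosubstrate, preincubated 5 h at 37 C/5% CO2, then given compound in DMSO by pintool. Luminescence from viable-cell prosubstrate reduction was read repeatedly over 40 h.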

[15] = A CellTox Green Cytotoxicity Assay to monitor cytotoxicity in HEK293 cells - 0 hour (AID 1224869); further: nearly all actives have a fitted effect of over 50% in size
Outline: (§1)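 Fluorescence from a DNA-binding dye excluded by viable cells was measured repeatedly in the same HEK293 wells (600 cells/well) during continuous compound exposure at 37 C. Each assay gives one read point: 0, 8, 16, 24, 32 or 40 h.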

[16] = A CellTox Green Cytotoxicity Assay to monitor cytotoxicity in HEK293 cells - 40 hour (AID 1224871); further: nearly all actives have a fitted effect of over 45% in size
Outline: as §1

[17] = qHTS assay to identify small molecule antagonists of the estrogen related receptor signaling pathway with the pleiotropic PPARgamma coactivator (PGC) from Tox21 10K library (AID 1224841; call rule not given here; further: potency means the concentration at half of the fitted maximal effect)
Outline: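 Luminescence (One-Glo, 30 min at room temperature) after 18 h compound treatment at 37 C of PGC/ERR reporter cells plated at 2,000 cells/well and settled 6 h beforehand.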

[18] = qHTS assay to identify small molecule agonists of H2AX (AID 1224845; active means well fitted activation curve with a large enough effect in the signal ratio in the repeat runs, not every such curve was filed as active; the % refers to the signal ratio)
Outline: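 Wild-type CHO-K1 cells, plated overnight, exposed 3hr at 37C to 15 concentrations (0.76% DMSO final). Lysed, then HTRF anti-pH2AX (S139) cryptate and anti-H2AX-d2 antibodies, 24 hr room temperature; 665/620 nm emission read.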

[19] = qHTS assay to identify small molecule agonists of the hypoxia (HIF-1) signaling pathway (AID 1224846; active means well fitted activation curve with a large enough effect in the signal ratio in the repeat runs, not every such curve was filed as active; the % refers to the signal ratio)
Outline: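 Compounds added to ME-180 cells carrying hypoxia-response-element beta-lactamase reporter (0.5% dialyzed FBS, 5 h preplating), 17 h at 37C; agonist activity detected by CCF4-AM B/G FRET read-out.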

[20] = qHTS RealTime-Glo MT Cell Viability Assay in HepG2 cells - 40 hour (AID 1224870); further: nearly all actives have a fitted effect of over 50% in size
Outline: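 HepG2 cells (600/well) mixed with RealTime-Glo MT reagent, settled 5 h at 37 C/5% CO2 before compound addition. Nonlytic NanoLuc luminescence from viable-cell prosubstrate reduction read repeatedly during 40 h treatment at 37 C.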
On the % scale 0 is the no-effect control and ±100 the full control effect.

Sequence of Luciferin 4-monooxygenase (Photinus pyralis) (P08659 whole entry, looked up): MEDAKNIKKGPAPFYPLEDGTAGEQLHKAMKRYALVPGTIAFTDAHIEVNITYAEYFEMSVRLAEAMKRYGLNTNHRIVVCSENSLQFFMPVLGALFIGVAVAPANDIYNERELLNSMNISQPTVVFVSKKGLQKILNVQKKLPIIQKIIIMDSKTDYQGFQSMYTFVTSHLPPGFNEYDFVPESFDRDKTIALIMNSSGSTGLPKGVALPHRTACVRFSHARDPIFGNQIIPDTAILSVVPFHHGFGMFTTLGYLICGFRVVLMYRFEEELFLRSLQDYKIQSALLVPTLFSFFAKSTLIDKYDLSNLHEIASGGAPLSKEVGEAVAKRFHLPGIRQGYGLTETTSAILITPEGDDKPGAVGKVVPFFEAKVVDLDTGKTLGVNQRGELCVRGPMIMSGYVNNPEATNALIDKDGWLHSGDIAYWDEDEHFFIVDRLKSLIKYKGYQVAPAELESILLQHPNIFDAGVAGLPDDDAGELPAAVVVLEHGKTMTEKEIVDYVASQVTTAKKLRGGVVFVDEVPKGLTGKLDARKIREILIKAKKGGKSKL
Sequence of Nuclear receptor subfamily 1 group I member 3 (Homo sapiens) (Q14994 whole entry, looked up): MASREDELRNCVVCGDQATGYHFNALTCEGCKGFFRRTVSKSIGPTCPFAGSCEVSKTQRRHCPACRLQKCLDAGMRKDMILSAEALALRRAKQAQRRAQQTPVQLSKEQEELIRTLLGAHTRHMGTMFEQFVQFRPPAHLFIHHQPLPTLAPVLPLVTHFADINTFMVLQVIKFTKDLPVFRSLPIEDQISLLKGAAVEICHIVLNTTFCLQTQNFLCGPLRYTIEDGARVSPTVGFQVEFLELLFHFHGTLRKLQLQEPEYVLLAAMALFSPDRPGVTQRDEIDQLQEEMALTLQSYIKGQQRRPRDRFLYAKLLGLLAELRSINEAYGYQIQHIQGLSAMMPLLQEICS
Sequence of Thyrotropin receptor (Homo sapiens) (P16473 whole entry, looked up): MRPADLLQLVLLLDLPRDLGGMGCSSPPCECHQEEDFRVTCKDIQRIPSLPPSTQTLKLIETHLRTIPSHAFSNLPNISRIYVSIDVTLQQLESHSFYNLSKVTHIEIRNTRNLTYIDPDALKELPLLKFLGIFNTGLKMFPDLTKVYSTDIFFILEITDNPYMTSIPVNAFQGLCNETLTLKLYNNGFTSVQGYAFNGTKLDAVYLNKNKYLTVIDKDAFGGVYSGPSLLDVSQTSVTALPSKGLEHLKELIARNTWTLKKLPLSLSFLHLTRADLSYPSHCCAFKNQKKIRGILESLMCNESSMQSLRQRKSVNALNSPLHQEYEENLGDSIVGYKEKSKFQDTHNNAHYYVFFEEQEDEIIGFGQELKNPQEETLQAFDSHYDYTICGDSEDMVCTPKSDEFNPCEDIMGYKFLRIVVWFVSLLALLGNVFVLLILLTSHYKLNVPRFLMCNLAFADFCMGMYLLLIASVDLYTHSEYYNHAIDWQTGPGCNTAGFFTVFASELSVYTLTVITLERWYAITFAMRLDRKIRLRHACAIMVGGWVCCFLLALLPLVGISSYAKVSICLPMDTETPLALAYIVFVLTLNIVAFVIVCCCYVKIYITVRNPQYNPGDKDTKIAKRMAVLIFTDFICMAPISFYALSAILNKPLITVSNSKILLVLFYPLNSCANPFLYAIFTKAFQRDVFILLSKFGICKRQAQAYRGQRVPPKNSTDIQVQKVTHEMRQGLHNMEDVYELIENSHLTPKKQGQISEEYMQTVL

CC(C)CCCCCCCOC(=O)c1ccc(C(=O)OCCCCCCCC(C)C)c(C(=O)OCCCCCCCC(C)C)c1
inactive: Potency [1] | Potency [2] | Potency [3] | Potency [4] | Potency [5] | Potency [6] | Potency [7] | Potency [8] | Potency [9] | Potency [10] | Potency [11] | activity change, positive = activation [12] -6.08% | outcome [13] | Potency [14] | Potency [15] | Potency [16]

CCCCCO
inactive: Potency [1] | Potency [2] | Potency [3] | Potency [4] | Potency [5] | Potency [6] | Potency [17] | Potency [7] | Potency [8] | Potency [18] | outcome [19] | Potency [10] | Potency [11] | activity change, positive = activation [12] -0.565% | outcome [13] | Potency [15] | Potency [20] | Potency [16]

O=C(Nc1ccccc1)c1cc([N+](=O)[O-])ccc1Cl
active: Potency [17] 15.4 µM | Potency [11] 54.5 µM
inactive: Potency [1] | Potency [2] | Potency [3] | Potency [4] | Potency [5] | Potency [6] | Potency [7] | Potency [9] | Potency [18] | outcome [19] | Potency [10] | activity change, positive = activation [12] -35.1% | outcome [13] | Potency [14] | Potency [15] | Potency [20]

CC(C)Oc1ccccc1O
inactive: Potency [1] | Potency [2] | Potency [3] | Potency [4] | Potency [5] | Potency [6] | Potency [17] | Potency [7] | Potency [8] | Potency [9] | Potency [18] | outcome [19] | Potency [10] | Potency [11] | Potency [14] | Potency [15] | Potency [20] | Potency [16]

O=C(Cl)c1cc(Cl)cc(Cl)c1
inactive: Potency [1] | Potency [2] | Potency [3] | Potency [4] | Potency [5] | Potency [6] | Potency [8] | Potency [9] | Potency [18] | Potency [10] | outcome [13] | Potency [14] | Potency [15] | Potency [16]

CCCC1CCCC(=O)O1 (centres undefined)
inactive: Potency [1] | Potency [2] | Potency [3] | Potency [4] | Potency [5] | Potency [6] | Potency [8] | Potency [9] | Potency [18] | Potency [10] | Potency [15] | Potency [20] | Potency [16]

CCCCCCOC(=O)c1ccccc1
active: Potency [1] 15.9 µM | Potency [9] 19.5 µM
inactive: Potency [2] | Potency [3] | Potency [4] | Potency [5] | Potency [6] | Potency [17] | Potency [7] | Potency [8] | Potency [18] | Potency [10] | Potency [11] | activity change, positive = activation [12] 5.95% | outcome [13] | Potency [15] | Potency [20] | Potency [16]

C[C@]12CCC(=O)C=C1[C@@H]1C[C@@H]1[C@H]1[C@@H]3[C@@H]4C[C@@H]4[C@@]4(CCC(=O)O4)[C@@]3(C)CC[C@@H]12
inactive: Potency [1] | Potency [2] | Potency [3] | Potency [4] | Potency [5] | Potency [6] | Potency [7] | Potency [9] | Potency [18] | activity change, positive = activation [12] -43.4% [at 42.5 µM] | Potency [15] | Potency [20] | Potency [16]
active: Potency [11] 26.6 µM

Reference: PubChem BioAssay (Tox21)
